A selection: hits, their analogues and other compounds. The true share with any hit is near 5.9%.
TrxR1 substrate: qHTS Assay for Substrates of Mammalian Selenoprotein Thioredoxin Reductase 1 (TrxR1): qHTS; Thioredoxin reductase 1, cytoplasmic (Rattus norvegicus), O89049; Potency, µM (doses to about 114 µM), without a hit: at the top dose activity change, negative = substrate turnover; 0.01% of 390,000 active; purified TrxR1 substrate turnover, NADPH consumption readout; further: potency means the concentration at half of the fitted maximal effect; nearly all actives have a fitted effect of over 50% in size
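Rat TrxR1, dispensed at 90 nM, was prereduced with 400 uM NADPH (final) for 5 min at ~22 deg C, then incubated with compound 15 min before 400 uM selenite. A first-read NADPH fluorescence drop versus no-compound background flagged substrates.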
GALK inh: qHTS Assay for Inhibitors of Human Galactokinase (GALK). Potency, µM (highest dose often 57.5 µM), for the others: at the highest dose activity change, negative = inhibition, usual class: inhibitors. Purified GALK, Kinase-Glo residual ATP luminescence. AID 1868, 2009. 0.007% of 270,000 active; further: potency means the concentration at half of the fitted maximal effect
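The enzyme phosphorylates galactose (100 uM) using ATP (35 uM); inhibition is detected as higher residual ATP, quantified by bioluminescence after 1 h reaction at room temperature, pH 8.0.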
TrxR1 inh: qHTS Assay for Inhibitors of Mammalian Selenoprotein Thioredoxin Reductase 1 (TrxR1): qHTS; AID 588453, 2011; recombinant rTrxR1, NADPH fluorescence consumption, selenite substrate; Potency, µM (doses to about 114 µM), without a hit: at the top dose activity change, negative = inhibition, most hits filed as inhibitors; Thioredoxin reductase 1, cytoplasmic (Rattus norvegicus), O89049; 1% of 390,000 active; further: potency means the concentration at half of the fitted maximal effect; nearly all actives have a fitted effect of over 65% in size
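Rat TrxR1 (90 nM in the dispensed reagent) was pre-reduced with 400 uM NADPH for 5 min at room temperature, then incubated with compound for 15 min. After 400 uM selenite was added, NADPH fluorescence (Ex 340/Em 450 nm) was followed for 8 min.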
VP16 counter: VP16 counterscreen qHTS for inhibitors of ROR gamma transcriptional activity. Drosophila S2 Gal4-VP16 UAS-luciferase, luminescence, 20 h. Potency, µM (top dose mostly 53.6 µM), for the others: top-dose activity, negative = inhibition, most hits filed as inhibitors. 3.5% of 310,000 active;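 further: Gal4-VP16 expression switched on by copper sulfate through the metallothionein promoter; potency means the concentration at half of the fitted maximal effect; nearly all actives have a fitted effect of over 50% in size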
Coupling enz: qHTS Assay for Inhibitors of Fructose-1,6-bisphosphate Aldolase from Giardia Lamblia: Coupling assay counterscreen. coupling enzyme system counterscreen, AmpLite Red fluorescence. activity change, negative = inhibition, % at 58.2 µM, hits read low. 0.67% of 290,000 active. AID 2472, 2010; in the data active means activity change below about -30%
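First, compound is pin-transferred into glyceraldehyde-3-phosphate coupling-enzyme reagent at 57.5 uM final and held 10 min at RT. Next, substrate, coupling system and AmpLite Red are added. After 20 min RT, fluorescence (525/598 nm) is read.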
RORgamma inh: qHTS for inhibitors of ROR gamma transcriptional activity. Nuclear receptor ROR-gamma (Mus musculus), P51450. Drosophila S2 Gal4-RORgamma UAS-luciferase reporter, 20 h. Potency, µM (doses to about 53.6 µM), without a hit: at the top dose activity change, negative = inhibition, hits mostly inhibitors. 5.4% of 310,000 active; further: potency means the concentration at half of the fitted maximal effect; nearly all actives have a fitted effect of over 60% in size
Target sequence (P51450 whole entry, looked up, the tested form may be a part): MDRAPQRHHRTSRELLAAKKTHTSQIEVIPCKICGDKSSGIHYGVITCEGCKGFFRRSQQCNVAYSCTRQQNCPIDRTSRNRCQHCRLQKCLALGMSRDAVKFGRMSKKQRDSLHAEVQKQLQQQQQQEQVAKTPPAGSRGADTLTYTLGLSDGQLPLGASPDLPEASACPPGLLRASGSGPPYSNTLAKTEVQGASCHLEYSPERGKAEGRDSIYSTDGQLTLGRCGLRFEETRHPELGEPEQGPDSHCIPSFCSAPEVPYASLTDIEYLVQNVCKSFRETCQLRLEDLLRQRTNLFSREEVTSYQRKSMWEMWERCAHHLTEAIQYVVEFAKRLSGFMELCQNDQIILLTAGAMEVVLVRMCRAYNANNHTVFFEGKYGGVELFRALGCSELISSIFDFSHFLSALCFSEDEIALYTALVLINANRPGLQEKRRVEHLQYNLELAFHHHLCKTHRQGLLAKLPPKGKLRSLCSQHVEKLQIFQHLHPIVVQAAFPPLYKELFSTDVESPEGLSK
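Drosophila Schneider cells stably carrying a metallothionein-driven Gal4 DBD–ROR gamma fusion and a UAS-Photinus luciferase reporter were exposed to compound for 1 hr, then induced with copper sulfate (700 uM final) for 20 hr at ambient temperature before luminescence reading.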
* hit, by the source's call; u = inconclusive; x = no result given; [ ] = another dose, or the depositor's remark. Unless noted, the call rests on the fitted dose curve; in most records, active means well fitted curve in the direction sought with a large enough effect; inconclusive means small, poorly fitted or top-dose-only effect, or another doubt; inactive means no such curve, though single readings can be large; an effect the other way counts as inactive or inconclusive. On the % scale 0 is the no-effect control and ±100 the full control effect.

SMILES	TrxR1 substrate	GALK inh	TrxR1 inh	VP16 counter	Coupling enz	RORgamma inh
Cc1[nH]n(-c2ccccc2)c(=O)c1N=Nc1ccc(C(N)=O)cc1	9%[2.29 µM]	3%	12%[57.1 µM]	-7%	2	37%
Cc1cc(/C=c2/sc3nc4ccccc4n3c2=O)c(C)n1-c1ccccn1	4%	2%	-4%	0.25µM*	-9	0.1µM*
O=C(CSc1cccc[n+]1[O-])c1ccccc1Br	4%[0.457 µM]	11%	9%[57.1 µM]	11%	2	u
COc1ccccc1NC(=S)NCCc1ccc(F)cc1	1%[57.1 µM]	-3%	0%[57.1 µM]	-2%[10 µM]	0	5µM*
CCc1ccc(C(C)NC(=O)c2cc(C)oc2C)cc1 (stereo not drawn)	-3%	1%	20µM*	u	0	u
Cc1ccccc1NC(=O)c1nc(S(C)(=O)=O)ncc1Cl	4%	-4%	u	3.2µM*	-1	6.3µM*
Cc1nc2nc(SCC(=O)c3ccc([N+](=O)[O-])cc3)[nH]c2cc1Br	-1%	-1%	-15%	u	-2	2.5µM*
COc1ccc(OC)c(NC(=O)Cc2csc(NC(=O)Nc3ccccc3OC)n2)c1	-9%	x	-1%	x	x	x
Clc1ccccc1COc1ccccc1-c1nnco1	-6%	-2%	-9%	u	0	11µM*
CCOC(=O)C1CCN(c2ncnc3c2cnn3-c2ccccc2)CC1	6%	-3%	12%	-10%	0	-79%
CCCc1cc(-c2n[nH]c(=S)n2CC(C)C)cs1	-6%	3%	-13%	11µM*	7	3.5µM*
CCCCOc1ccccc1C(=O)N(Cc1sccc1C)C1CCS(=O)(=O)C1 (stereo not drawn)	4%	x	14%	x	x	x
Cc1nc2cc(NC(=O)c3ccc(Br)s3)ccc2s1	0%	6%	4%	u	x	5µM*
CC(/C=N/n1c(-c2ccncc2)n[nH]c1=S)=C\c1ccco1	-13%	-2%	50µM*	5%	1	-40%
COc1ccc(CNC(=O)CS(=O)Cc2nc(-c3ccc(C)cc3)oc2C)cc1 (stereo not drawn)	-9%[57.1 µM]	2%	u	1%	-1	13µM*
COc1cc(CNC(=O)c2ccc3c(c2)c(C)c(C)n3Cc2cccc(C)c2)cc(OC)c1OC	-5%[57.1 µM]	x	-2%[57.1 µM]	x	x	x
O=C(/C=C/c1ccc(Cl)cc1)NC(=S)Nc1ccc(CN2CCOCC2)cc1	4%[57.1 µM]	0%	12%[57.1 µM]	6.3µM*	-2	4µM*
O=C(Nc1cccc(Br)c1)c1ccc(CN2CCc3ccccc3C2)cc1	-3%	2%	11%	19%	0	u
CCC(C)NC(=S)Nc1ccc2nc(N3CCOCC3)cc(C)c2c1 (stereo not drawn)	12%	4%	-16%	u	-3	10µM*
COC(=O)c1ccc2c(c1)N(CC(=O)Nc1ccc(OC)c(Cl)c1)C(=O)c1ccccc1S2	-10%[57.1 µM]	x	-12%[57.1 µM]	x	x	x
O=C(N/N=C/c1ccc(OCc2ccccc2)cc1)c1cccs1	9%	1%	-3%	-16%	-4	25%
COc1ccccc1N=Nc1ccc(O)c2ncccc12	-7%[57.1 µM]	6%	u	3.2µM*	-27	2.8µM*
O=C(CC1C(=O)NCCN1CCCc1ccccc1)NCCc1ccccc1F (stereo not drawn)	14%	-1%	27%	18%	-1	u
COc1cc(NC(=S)Nc2ccccn2)cc(OC)c1OC	9%[57.1 µM]	-1%	-2%[57.1 µM]	22µM*	0	3.5µM*
O=[N+]([O-])c1ccc(O)c(/C=N/Nc2nc3ccccc3[nH]2)c1	-6%	-3%	-7%	5.6µM*	0	6.3µM*
COc1ccc(NC(=O)Nc2ccc(C(C)C)cc2)cc1	0%	4%	7%	22%	-3	12%

Source: PubChem BioAssay
